The source of these data is PubChem BioAssay (NCI).

The panel holds about 79,000 compounds, 15% with a hit somewhere; the sample as a whole holds those more often. Values without a mark were called inactive. Activity calls are given as the source filed them. Rule as the data show it: active = growth inhibition above about 70%; inactive = the rest.

Assay [1] in a line: NCI Yeast Anticancer Drug Screen. Data for the rad50 strain (AID 155).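 Also: 0% = growth of vehicle-only cultures of the same strain.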 The settings on record: S. cerevisiae rad50 strain growth inhibition; at 50.0 µM; active compounds read high. The procedure, abridged: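 Relative growth inhibition (compound vs vehicle) was measured in yeast with a defined repair-gene alteration.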
A short description of assay [2]: NCI Yeast Anticancer Drug Screen. Data for the mec2-1 strain (AID 157). The settings on record: S. cerevisiae mec2-1 strain, at 50.0 µM, active compounds read high. The method in brief:
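Growth inhibition is read against vehicle-treated controls after compound exposure of the mec2-1 yeast strain, which is defective in DNA damage repair or cell cycle control.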

The nature of assay [3]: NCI Yeast Anticancer Drug Screen. Data for the sgs1 mgt1 strain (AID 161).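 Also: 0% = growth of cultures given vehicle only.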 The following applies: S. cerevisiae sgs1 mgt1 strain, at 50.0 µM, active compounds read high. The procedure, abridged: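 Yeast cells carrying a defined DNA-repair defect were exposed to test compounds. Growth inhibition was measured relative to vehicle-treated controls.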
Assay [4] can be described thus: NCI Yeast Anticancer Drug Screen. Data for the bub3 strain (AID 167). The settings on record: S. cerevisiae bub3 mutant strain, at 50.0 µM, active compounds read high. The method in brief:
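Screening used yeast with an engineered genetic alteration affecting cell cycle control. Compound-exposed cultures were compared with vehicle cultures, and reduced growth was taken as inhibition.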

A short description of assay [5]: NCI Yeast Anticancer Drug Screen. Data for the mlh1 rad18 strain (AID 175). The settings on record: S. cerevisiae mlh1 rad18 strain growth inhibition; at 50.0 µM; active compounds read high. The method in brief: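 Cells of a genetically altered yeast strain, deficient in DNA damage repair, were treated with compound. Their growth was then compared with that of vehicle-treated cultures to give inhibition.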

The nature of assay [6]: NCI Yeast Anticancer Drug Screen. Data for the cln2 rad14 strain (AID 165).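 Also: 0% = growth equal to vehicle treated cultures.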 The following applies: S. cerevisiae cln2 rad14 strain, at 50.0 µM, active compounds read high. The procedure, abridged:
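Growth inhibition, relative to vehicle-treated controls, is the read-out. The test organism is a yeast strain with defined genetic alterations, cln2 rad14.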

`O=C(N/N=C/c1cc(-c2ccccc2Cl)c(-c2ccccc2Cl)o1)c1ccncc1`: the growth inhibition is 14.5% in assay [1]; 23.6% in assay [2]; 38.4% in assay [3]; 26.7% in assay [4]; 28.3% in assay [5].
Turning to `Cc1ncc([N+](=O)[O-])n1CCSC(N)=O`, the growth inhibition in assay [1] is -6.75%; in assay [2] it was -13.6%; in assay [6] it was 11.4%; in assay [4] it was 16.8%; in assay [5], 33.5%.
Take `O=C(O)Cc1ccc(OCCCCCOc2ccc(CC(=O)O)cc2)cc1`: the growth inhibition in assay [1] was 6.05%; in assay [2], 0.25%; in assay [6] it was -49.9%; in assay [4], -12%; in assay [5] it was 4.35%.
Taken in the same sequence, the figures for `C[s+]1c2ccccc2c2ccccc21` were -65.8%, -46.4%, -22.6%, -13.2% and -49.8%.
Taken in the same sequence, the figures for `CCCCCCCCCCCCS(=O)(=O)N/N=C(\c1ccccc1Cl)N1CCOCC1` were 48.2%, 33.5%, 48.2%, 55.8% and 51.2%.
Taken in the same sequence, the figures for `CNC(=O)NC1C(CO)OC2OC(C)(C)OC21` (centres undefined) were 6.5%, 5.25%, -35.3%, -9.85% and 2.55%.
On to `C[C@H]1C[C@H]2[C@@H]3CC[C@@]4(OCC4=O)[C@@]3(C)C[C@H](O)[C@]2(F)[C@@]2(C)C=CC(=O)C=C12`, for which the growth inhibition in assay [1] is -16.6%; in assay [2] it was -24.4%; in assay [6], -34.9%; in assay [4], 17.4%; in assay [5] it was 0.35%.
Taken in the same sequence, the figures for `Nc1[nH]c(=S)nc2nc3c(c(-c4ccccc4)c12)CCCC3` were -45.9%, -13.5%, -3.05%, -13.6% and -14.4%.
With `C=C1CCC23CC(CC[C@@H]2[C@@]12C[C@@H](c1ccoc1)OC2=O)OC3=O` (some centres undefined), the growth inhibition in assay [1] was 2.6%; in assay [2] it was -12.6%; in assay [6] it was -5.1%; in assay [4], 5.35%; in assay [5], 1.8%.
Taken in the same sequence, the figures for `c1ccc(OCCCCN2CCNCC2)cc1` were 1.85%, -14.3%, -10.1%, 8.3% and -10.2%.
Consider `Cc1ccsc1S(N)(=O)=O`, for which the growth inhibition in assay [1] is -21.1%; in assay [2], -23.1%; in assay [6], -12.2%; in assay [4], 11.4%; in assay [5] it was -6.75%.
`CSc1cc(Cl)c(C)cc1S(=O)(=O)NC(=O)NNc1cccc(C(F)(F)F)n1`: the growth inhibition in assay [1] is 15.2%; in assay [2], 5.25%; in assay [6], -5.4%; in assay [4] it was -4.9%; in assay [5], 24.6%.
Take `Cc1cc(=O)[nH]c2ccc(-c3ccc4[nH]c(=O)cc(C)c4c3)cc12`: the growth inhibition in assay [1] was 21.4%; in assay [2], -17.2%; in assay [6], 5.15%; in assay [4] it was 23.1%; in assay [5], 18%.
`Cn1c2ccccc2c(=O)c2cc(NC(=O)CCCCCCCC(=O)Nc3ccc4c(c3)c(=O)c3ccccc3n4C)ccc21`: the growth inhibition in assay [1] was -10.7%; in assay [2], -12.8%; in assay [6] it was -12.6%; in assay [4], -27.2%; in assay [5], -1.45%.
With `COC(=N)c1ncn(Cc2ccccc2)c1N`, the growth inhibition in assay [1] was -21.6%; in assay [2], -28.6%; in assay [6] it was -24.4%; in assay [4] it was -7.35%; in assay [5], -37.3%.
In the case of `COc1c2occc2c(OC)c2c(=O)c(S(=O)(=O)NC(=O)Nc3ccc(Cl)cc3)coc12`, the growth inhibition was 5.7% in assay [1]; -11.8% in assay [2]; -55.8% in assay [6]; -20.3% in assay [4]; 2.4% in assay [5].
With `COC(=O)c1nc(N)nc(C(=O)OC)c1C(=O)c1cc(Cl)ccc1Cl`, the growth inhibition is -8.35% in assay [1]; -7.9% in assay [2]; -18.2% in assay [6]; -6.3% in assay [4]; -5.65% in assay [5].
Turning to `CCC(CC)COC(=O)c1ccccc1`, the growth inhibition in assay [1] is 0.95%; in assay [2], -7.05%; in assay [6], -14.8%; in assay [4] it was 17.2%; in assay [5], -0.75%.
As for `Cc1ccsc1C(=O)c1ccccc1`, the growth inhibition in assay [1] is -11.6%; in assay [2] it was -7%; in assay [4], -1.5%; in assay [5] it was 5.45%.
Turning to `CCCC(CCC)C(=O)[O-].CCCC(CCC)C(=O)[O-].CCCC(CCC)C(=O)[O-].CCCC(CCC)C(=O)[O-].[Cu+2].[Cu+2]`, the growth inhibition is 1.4% in assay [1]; 13.4% in assay [2]; 19.9% in assay [6]; 20% in assay [4]; 14.2% in assay [5].
Turning to `CCCCCC(=O)NC1CCCCC1`, the growth inhibition was 5.55% in assay [1]; 13.6% in assay [2]; -7.4% in assay [6]; -30.6% in assay [4]; 15.5% in assay [5].
With `CC1=NN(C(=O)c2ccccc2)C(=O)C1N=Nc1ccc([N+](=O)[O-])cc1` (centres undefined), the growth inhibition in assay [1] was -3.3%; in assay [2], -5.5%; in assay [6], -10.8%; in assay [4] it was 0%; in assay [5], -3.35%.
`CCCCCCCCCCCCN=Cc1cc(Cc2ccc(O)c(C=NCCCCCCCCCCCC)c2)ccc1O`: the growth inhibition was 85.7% (active) in assay [1]; 80.4% (active) in assay [2]; 84.2% (active) in assay [6]; 83.7% (active) in assay [4]; 96% (active) in assay [5].
Consider `OB(O)c1cccc(B(O)O)c1`, for which the growth inhibition is -4.2% in assay [1]; -28.7% in assay [2]; -7.45% in assay [6]; -21.9% in assay [4]; -10.1% in assay [5].
Taken in the same sequence, the figures for `O=C(O)c1ccc(O)c([N+](=O)[O-])c1` were 8.2%, -33.5%, 9%, 6.85% and 27.2%.
